Experimental findings from ChEMBL document CHEMBL3988442, “University of Dundee, Small-Polar-MMV Screening Library” (2021) are described below.

For part of these data: Potency and affinity values are given separately.

What all share (design): scale not given: direction of the effect not stated beside the values
Assay [1] has as its target Protein translocase subunit SecA (Escherichia coli (strain K12)) (UniProt P10408). Nature of the assay: Assay to Identify E. coli SecA ATPase Inhibitors. The assay is classed as functional. The settings on record: 30 µM.
The target in assay [2] is T1, Ubiquitin-activating enzyme e1, putative (Leishmania donovani (strain BPK282A1)) (UniProt E9BSI1).
T1 sequence (whole entry): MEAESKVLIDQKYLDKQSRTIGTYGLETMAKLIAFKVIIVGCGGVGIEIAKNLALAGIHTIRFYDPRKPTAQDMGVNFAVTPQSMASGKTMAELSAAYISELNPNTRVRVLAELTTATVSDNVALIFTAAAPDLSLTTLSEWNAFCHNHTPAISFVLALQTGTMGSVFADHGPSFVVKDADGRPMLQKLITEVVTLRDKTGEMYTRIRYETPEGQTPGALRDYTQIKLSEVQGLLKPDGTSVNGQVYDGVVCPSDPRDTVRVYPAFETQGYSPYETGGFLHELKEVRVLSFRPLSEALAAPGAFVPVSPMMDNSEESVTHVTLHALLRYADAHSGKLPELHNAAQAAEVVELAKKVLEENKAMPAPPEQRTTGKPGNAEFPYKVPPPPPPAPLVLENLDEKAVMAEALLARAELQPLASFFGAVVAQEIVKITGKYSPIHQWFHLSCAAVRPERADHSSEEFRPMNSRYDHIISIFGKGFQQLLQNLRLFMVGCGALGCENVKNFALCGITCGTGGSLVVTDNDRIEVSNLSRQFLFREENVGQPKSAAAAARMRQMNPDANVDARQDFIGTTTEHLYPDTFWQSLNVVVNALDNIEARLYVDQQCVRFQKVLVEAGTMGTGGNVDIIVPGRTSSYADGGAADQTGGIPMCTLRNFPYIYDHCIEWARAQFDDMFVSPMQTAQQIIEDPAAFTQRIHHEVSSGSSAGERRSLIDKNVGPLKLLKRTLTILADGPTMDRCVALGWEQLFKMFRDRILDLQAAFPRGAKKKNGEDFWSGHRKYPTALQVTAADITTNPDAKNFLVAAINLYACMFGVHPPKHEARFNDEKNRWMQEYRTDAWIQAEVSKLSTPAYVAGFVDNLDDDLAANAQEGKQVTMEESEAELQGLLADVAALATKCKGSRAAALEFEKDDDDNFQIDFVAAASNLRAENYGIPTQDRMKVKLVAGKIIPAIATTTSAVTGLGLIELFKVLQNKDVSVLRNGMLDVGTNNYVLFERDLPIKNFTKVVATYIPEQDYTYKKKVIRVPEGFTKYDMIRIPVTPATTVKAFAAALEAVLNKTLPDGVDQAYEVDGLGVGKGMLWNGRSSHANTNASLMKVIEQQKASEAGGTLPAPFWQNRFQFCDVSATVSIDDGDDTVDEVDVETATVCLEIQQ
Nature of the assay: Leishmania donovani Ubiquitin Activating Enzyme (LdE1). The class given is functional. The settings on record: 30 µM.

The target of assay [3] is Sialic acid-binding Ig-like lectin 9 (Homo sapiens) (UniProt Q9Y336). Nature of the assay: Hs-Siglec9 ALPHAscreen SOP 20170721. As to conditions: 10 µM.
Assay [4] deals with Trypanosoma cruzi. Nature of the assay: Trypanosoma cruzi phosphomannomutase and mannose-1-phosphate guanylyltransferase assay. As to conditions: 10 µM. The assay is classed as functional.
Assay [5] concerns the target T2, Arginase-2, mitochondrial (Homo sapiens) (UniProt P78540).
T2 sequence (whole entry): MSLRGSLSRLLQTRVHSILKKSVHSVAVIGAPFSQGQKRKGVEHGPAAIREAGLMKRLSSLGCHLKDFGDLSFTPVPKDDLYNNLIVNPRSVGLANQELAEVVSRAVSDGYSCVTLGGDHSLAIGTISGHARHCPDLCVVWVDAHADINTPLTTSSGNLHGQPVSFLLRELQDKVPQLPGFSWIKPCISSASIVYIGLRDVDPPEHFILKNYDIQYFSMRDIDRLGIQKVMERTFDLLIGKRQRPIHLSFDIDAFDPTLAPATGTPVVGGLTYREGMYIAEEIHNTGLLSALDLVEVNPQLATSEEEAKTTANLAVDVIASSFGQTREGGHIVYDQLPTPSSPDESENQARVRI
Nature of the assay: in vitro enzyme assay to detect the production of urea directly proportional to the activity of Arginase II. Note: in the data most compounds retested in dose-response had high values. The class given is functional. As to conditions: 33.3 µM.

Assay [6] concerns the target T3, Proteasome subunit beta (Trypanosoma cruzi) (UniProt O96673).
T3 sequence (whole entry): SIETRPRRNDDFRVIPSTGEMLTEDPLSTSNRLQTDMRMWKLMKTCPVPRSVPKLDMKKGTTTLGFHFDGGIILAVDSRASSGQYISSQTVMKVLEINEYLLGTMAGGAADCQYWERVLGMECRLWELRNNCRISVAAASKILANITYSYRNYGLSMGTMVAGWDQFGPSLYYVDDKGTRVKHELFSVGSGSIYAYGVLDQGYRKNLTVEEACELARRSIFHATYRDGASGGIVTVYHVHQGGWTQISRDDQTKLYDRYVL
Nature of the assay: Trypanosoma cruzi proteasome chymotrypsin-like activity (TcProtChymo) assay. Note: in the data most compounds retested in dose-response had high values. The class given is functional. As to conditions: 9.37 µM.

The species named for assay [7] is Homo sapiens. Nature of the assay: To identify inhibition of the IFN signalling (Jak-Stat) pathway via expression of an eGFP reporter gene under the control of an IFN-stimulated response element (ISRE) containing MxA promoter. The assay is classed as functional. The settings on record: 30 µM.
The target in assay [8] is T4, Tyrosyl-tRNA synthetase, putative (Trypanosoma cruzi (strain CL Brener)) (UniProt Q4DSP6).
T4 sequence (whole entry): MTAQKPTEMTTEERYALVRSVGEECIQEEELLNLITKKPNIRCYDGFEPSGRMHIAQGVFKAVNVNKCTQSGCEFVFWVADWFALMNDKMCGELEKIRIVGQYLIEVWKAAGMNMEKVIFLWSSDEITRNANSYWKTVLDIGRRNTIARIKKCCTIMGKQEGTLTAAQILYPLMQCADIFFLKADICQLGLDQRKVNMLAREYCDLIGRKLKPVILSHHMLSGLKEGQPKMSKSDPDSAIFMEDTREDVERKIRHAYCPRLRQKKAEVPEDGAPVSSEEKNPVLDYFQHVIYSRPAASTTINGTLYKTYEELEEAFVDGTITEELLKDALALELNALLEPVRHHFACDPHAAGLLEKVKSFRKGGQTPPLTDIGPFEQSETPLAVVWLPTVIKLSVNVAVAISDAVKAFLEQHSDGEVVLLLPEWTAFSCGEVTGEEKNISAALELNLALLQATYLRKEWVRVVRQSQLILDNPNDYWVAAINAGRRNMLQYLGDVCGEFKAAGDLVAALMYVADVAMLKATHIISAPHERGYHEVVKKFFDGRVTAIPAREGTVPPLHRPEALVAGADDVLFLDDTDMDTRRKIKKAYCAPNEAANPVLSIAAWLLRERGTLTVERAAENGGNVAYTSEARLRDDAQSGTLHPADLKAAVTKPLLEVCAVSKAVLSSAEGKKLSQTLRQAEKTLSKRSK
Nature of the assay: Trypanosoma cruzi tyrosyl tRNA synthetase (TcYRS) _High Tyrosine SOP. Note: in the data most compounds retested in dose-response had high values. The assay is classed as functional. As to conditions: 30 µM.

Assay [9] concerns the target T4, Tyrosyl-tRNA synthetase, putative (Trypanosoma cruzi (strain CL Brener)). Nature of the assay: Trypanosoma cruzi tyrosyl tRNA synthetase (TcYRS) SOP. The class given is functional. As to conditions: 30 µM.
In assay [10] the target is Chromo domain-containing protein 1 (Saccharomyces cerevisiae (strain ATCC 204508 / S288c) (Baker's yeast)) (UniProt P32657). Nature of the assay: ScCHD-1 Enzyme Inhibition Assay. Note: in the data most compounds retested in dose-response had high values. The assay is classed as functional. The settings on record: 30 µM.
Chain of Chromo domain-containing protein 1 (Saccharomyces cerevisiae (strain ATCC 204508 / S288c) (Baker's yeast)) (P32657 whole entry, the tested form may be a part): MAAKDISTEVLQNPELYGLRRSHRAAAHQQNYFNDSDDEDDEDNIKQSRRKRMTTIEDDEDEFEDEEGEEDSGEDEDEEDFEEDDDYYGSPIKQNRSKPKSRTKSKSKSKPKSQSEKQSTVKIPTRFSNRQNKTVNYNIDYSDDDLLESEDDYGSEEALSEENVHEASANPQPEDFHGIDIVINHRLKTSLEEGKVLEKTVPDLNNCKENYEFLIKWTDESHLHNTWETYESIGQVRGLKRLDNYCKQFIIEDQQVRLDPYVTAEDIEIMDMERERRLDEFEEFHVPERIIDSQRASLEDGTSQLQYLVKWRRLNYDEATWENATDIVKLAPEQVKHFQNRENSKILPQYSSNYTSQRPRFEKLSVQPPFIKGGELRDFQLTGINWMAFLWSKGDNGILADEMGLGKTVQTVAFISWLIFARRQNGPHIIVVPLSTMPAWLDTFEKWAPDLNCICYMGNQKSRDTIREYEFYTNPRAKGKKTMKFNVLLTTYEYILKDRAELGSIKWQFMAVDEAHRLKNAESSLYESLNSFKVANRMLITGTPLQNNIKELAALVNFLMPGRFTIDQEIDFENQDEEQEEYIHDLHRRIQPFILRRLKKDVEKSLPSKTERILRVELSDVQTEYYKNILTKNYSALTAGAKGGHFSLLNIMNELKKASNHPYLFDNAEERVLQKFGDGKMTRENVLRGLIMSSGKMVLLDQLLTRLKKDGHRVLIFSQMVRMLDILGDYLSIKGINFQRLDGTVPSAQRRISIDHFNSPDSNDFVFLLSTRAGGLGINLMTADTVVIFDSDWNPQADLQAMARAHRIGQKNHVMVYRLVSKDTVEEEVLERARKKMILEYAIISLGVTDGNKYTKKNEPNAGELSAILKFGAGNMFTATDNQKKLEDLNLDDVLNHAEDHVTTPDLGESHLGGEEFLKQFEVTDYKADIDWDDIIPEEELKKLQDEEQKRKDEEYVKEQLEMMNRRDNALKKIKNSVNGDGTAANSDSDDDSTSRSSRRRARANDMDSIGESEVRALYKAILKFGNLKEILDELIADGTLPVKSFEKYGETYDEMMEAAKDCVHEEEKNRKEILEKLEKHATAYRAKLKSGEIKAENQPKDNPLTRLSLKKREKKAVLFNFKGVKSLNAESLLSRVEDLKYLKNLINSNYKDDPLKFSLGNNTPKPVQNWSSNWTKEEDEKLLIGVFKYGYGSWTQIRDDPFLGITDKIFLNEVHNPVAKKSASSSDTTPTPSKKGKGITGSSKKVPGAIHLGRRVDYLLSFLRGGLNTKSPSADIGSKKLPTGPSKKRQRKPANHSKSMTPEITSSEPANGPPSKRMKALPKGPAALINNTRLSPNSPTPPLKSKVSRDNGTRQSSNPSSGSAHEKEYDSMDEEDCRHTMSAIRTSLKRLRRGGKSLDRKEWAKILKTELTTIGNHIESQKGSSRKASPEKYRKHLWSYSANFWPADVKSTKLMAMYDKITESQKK

Chain of Sialic acid-binding Ig-like lectin 9 (Homo sapiens) (Q9Y336 whole entry): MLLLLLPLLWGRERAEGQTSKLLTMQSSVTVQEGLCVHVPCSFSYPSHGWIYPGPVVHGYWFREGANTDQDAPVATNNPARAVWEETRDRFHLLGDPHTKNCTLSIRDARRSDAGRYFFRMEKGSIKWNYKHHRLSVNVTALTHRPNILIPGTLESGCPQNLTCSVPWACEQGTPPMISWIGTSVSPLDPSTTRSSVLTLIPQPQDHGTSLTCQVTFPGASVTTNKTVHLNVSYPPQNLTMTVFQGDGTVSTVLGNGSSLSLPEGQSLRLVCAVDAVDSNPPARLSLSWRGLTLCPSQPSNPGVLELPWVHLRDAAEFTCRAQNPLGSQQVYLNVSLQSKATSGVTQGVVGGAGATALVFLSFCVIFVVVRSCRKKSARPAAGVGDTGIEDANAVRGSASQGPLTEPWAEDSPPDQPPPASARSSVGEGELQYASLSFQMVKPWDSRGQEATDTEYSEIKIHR
Chain of Protein translocase subunit SecA (Escherichia coli (strain K12)) (P10408 whole entry): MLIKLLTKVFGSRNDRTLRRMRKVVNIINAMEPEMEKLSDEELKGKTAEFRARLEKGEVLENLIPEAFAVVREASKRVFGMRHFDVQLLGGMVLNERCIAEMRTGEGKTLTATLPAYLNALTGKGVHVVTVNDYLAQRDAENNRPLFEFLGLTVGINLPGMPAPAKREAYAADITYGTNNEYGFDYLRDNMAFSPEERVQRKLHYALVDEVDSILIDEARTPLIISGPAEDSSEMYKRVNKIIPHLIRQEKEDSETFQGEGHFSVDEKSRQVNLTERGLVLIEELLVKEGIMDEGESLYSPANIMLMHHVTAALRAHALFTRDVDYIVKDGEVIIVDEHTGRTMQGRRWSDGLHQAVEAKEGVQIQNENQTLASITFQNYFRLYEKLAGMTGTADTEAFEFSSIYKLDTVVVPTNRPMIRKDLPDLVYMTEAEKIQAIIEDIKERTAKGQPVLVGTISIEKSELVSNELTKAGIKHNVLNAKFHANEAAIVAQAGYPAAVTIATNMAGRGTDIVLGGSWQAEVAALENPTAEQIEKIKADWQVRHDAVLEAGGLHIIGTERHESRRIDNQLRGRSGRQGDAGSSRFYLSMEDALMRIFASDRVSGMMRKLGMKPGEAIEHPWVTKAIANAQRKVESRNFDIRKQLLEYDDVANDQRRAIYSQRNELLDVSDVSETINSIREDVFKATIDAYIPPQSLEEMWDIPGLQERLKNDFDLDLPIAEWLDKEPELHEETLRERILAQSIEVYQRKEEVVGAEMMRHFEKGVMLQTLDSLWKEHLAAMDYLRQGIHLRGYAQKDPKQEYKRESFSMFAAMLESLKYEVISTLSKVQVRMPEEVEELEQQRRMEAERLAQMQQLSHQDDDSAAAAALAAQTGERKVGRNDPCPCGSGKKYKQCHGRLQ

In the case of `Cn1cc(CN2CCCN(C(=O)c3cc[nH]n3)CC2)cn1`, the Percent Effect in [1] is -1.81%; in assay [2] it was 5.13%; in assay [3], -4.2%; in assay [4], 4.22%; in assay [5] it was -0.41%; in assay [6], -6.57%. The Percent Effect in [7] is 23.7%; in assay [8] it was 0.478%; in [9], 13.2%; in [10] it was -1.64%.

For `O=C1CC(c2ccco2)c2sc(C(=O)O)c(-c3ccccc3)c2N1` (stereo not given), the Percent Effect in [1] is -3.7%; in assay [2], 18.9%; in assay [3], 68.7%; in [4] it was 2.23%; in [5], -3.85%; in [6], 27.7%. The Percent Effect in assay [7] was -0.84%; in [8], 7.98%; in [9] it was 17.1%; in [10], 44.8%.

For the molecule `Cc1nn(C)c(N(C)C)c1CNCCCN(C)S(C)(=O)=O`, the Percent Effect in assay [1] is -1.22%; in [2] it was 12.8%; in [3], -8.74%; in assay [4], -3.47%; in assay [5], 5.33%; in [6], 10.2%. For the same molecule, the Percent Effect in assay [7] is 4.19%; in assay [8], 2.39%; in assay [9], 18.1%; in [10], -3.07%.

Regarding `COc1ccc2c(c1)OCC(CNC(=O)c1ccncc1)C2` (stereo not given), the Percent Effect in assay [1] was -6.47%; in assay [2] it was 13.5%; in [3], 11.5%; in assay [4], 7.66%; in [5] it was 43.7%; in [6] it was 20.4%. Besides, the Percent Effect in assay [7] is 32.2%; in [8], 7.98%; in [9], 19.5%; in [10] it was 71.9%.

With `O=C(CC1CCCC1)N1C[C@@H]2CCN(c3cccnc3)C[C@@H]2C1`, the Percent Effect was -3.01% in [1]; 3.9% in [2]; 3.29% in [3]; -3.94% in [4]; 2.28% in assay [5]; 19.3% in assay [6]. The Percent Effect is 35.3% in [7], 2.9% in assay [8], 0% in [9] and -2.18% in assay [10].

On to `COc1cc(C)nc(N2CCN(C(=O)CN(C)C3CC3)CC2)n1`, for which the Percent Effect in [1] is -5.5%; in assay [2], 7.69%; in [3] it was -4.33%; in [4] it was -3.1%; in [5], -1.23%; in assay [6] it was 2.99%. Also, the Percent Effect in [7] was 28.9%; in assay [8], -1.44%; in assay [9], 8.43%; in [10] it was 0.147%.

For `CC(c1nc(C2CC2)no1)N1CCN(Cc2ccsc2)CC1` (stereo not given), the Percent Effect in assay [1] is -4.58%; in [2], 2.56%; in [3], 2.79%; in [4], 1.97%; in [5] it was -1.64%; in [6], 3.67%. The Percent Effect in [7] is 3.35%; in [8] it was 4.31%; in assay [9], 8.43%; in [10] it was -5.15%.

For `CCCc1cc(CNC(=O)C2CCOc3ccccc3C2)on1` (stereo not given), the Percent Effect is -1.27% in assay [1]; 10.8% in assay [2]; 3.17% in assay [3]; 2.62% in assay [4]; 15.7% in assay [5]; 10.8% in [6]. Further, the Percent Effect is 29.7% in assay [7], 5.85% in assay [8], 14.6% in assay [9] and -2.75% in [10].

For `Cc1cccc(-c2noc(CN3CCCC3Cn3cccn3)n2)c1` (stereo not given), the Percent Effect in assay [1] is -4.47%; in assay [2], -13.3%; in assay [3], 4.15%; in assay [4], 2.81%; in [5], -0.887%; in assay [6], 9.07%. The Percent Effect in assay [7] was 35.3%; in assay [8], 1.58%; in [9] it was 2.56%; in [10], -6.03%.

As for `Cc1nc(CN2CCO[C@@H]3CN(C(=O)NC(C)C)CC[C@@H]3C2)cs1`, the Percent Effect in assay [1] was -3.94%; in [2], 1.3%; in assay [3], 0.95%; in assay [4] it was -3.8%; in [5] it was -0.405%; in [6], 1.85%. Moreover, the Percent Effect is -21.3% in assay [7], 3.68% in assay [8], 7.69% in assay [9] and -1.55% in assay [10].

As for `COc1ncccc1CNC(=O)c1cccnc1O`, the Percent Effect in assay [1] was -1.81%; in assay [2] it was 12.8%; in assay [3], -3.2%; in assay [4], 5.35%; in [5] it was 1.23%; in assay [6], 8.79%. Also, the Percent Effect was -10.7% in assay [7], 11% in assay [8], 22.9% in [9] and -2.93% in [10].

For the molecule `CCOC1CCCN(C(=O)c2sccc2-n2cnnn2)C1` (stereo not given), the Percent Effect in assay [1] is -1.7%; in [2] it was 20.5%; in [3], -9.12%; in assay [4], 8.73%; in [5] it was -1.23%; in [6], 13.1%. The Percent Effect in assay [7] was 21.5%; in assay [8] it was 8.13%; in assay [9] it was 22.9%; in assay [10], -4.42%.
